Usually inhibition stands for the change of the read-out against control, counted positive when it falls.

In assay [1] the target is Protein kinase C gamma type (Homo sapiens) (UniProt P05129). The note with it: at 1 µM.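 Further: each value is an averaged percent inhibition of the enzyme.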
Assay [2] concerns the target T1, Protein kinase C iota type (Homo sapiens) (UniProt P41743).
T1 sequence (whole entry): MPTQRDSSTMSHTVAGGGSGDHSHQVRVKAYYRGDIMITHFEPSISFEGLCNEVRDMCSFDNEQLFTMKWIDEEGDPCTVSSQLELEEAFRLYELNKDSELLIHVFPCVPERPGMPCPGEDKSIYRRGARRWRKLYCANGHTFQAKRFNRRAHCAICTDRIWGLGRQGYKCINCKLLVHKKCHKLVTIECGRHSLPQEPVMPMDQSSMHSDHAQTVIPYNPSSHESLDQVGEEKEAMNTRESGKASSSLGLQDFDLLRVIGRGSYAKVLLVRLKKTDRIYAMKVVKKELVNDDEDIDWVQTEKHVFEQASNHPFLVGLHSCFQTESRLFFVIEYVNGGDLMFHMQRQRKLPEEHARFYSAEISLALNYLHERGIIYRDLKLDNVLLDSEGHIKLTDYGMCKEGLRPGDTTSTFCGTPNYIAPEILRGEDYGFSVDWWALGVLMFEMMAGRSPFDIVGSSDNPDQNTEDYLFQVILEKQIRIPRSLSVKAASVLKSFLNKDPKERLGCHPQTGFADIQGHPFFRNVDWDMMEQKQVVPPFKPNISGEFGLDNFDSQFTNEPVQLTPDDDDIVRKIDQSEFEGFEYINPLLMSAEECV
Conditions: at 0.1 µM.

The target in assay [3] is T1, Protein kinase C iota type (Homo sapiens). Conditions: at 1 µM.
Assay [4] concerns the target Protein kinase C theta type (Homo sapiens) (UniProt Q04759). The note with it: at 0.1 µM.
Assay [5] shares this target. Conditions: at 1 µM.
Assay [6] deals with Protein kinase C beta type (Homo sapiens) (UniProt P05771). Conditions: at 0.1 µM.
Assay [7] has the same target. Conditions: at 1 µM.
The target of assay [8] is T2, Serine/threonine-protein kinase D1 (Homo sapiens) (UniProt Q15139).
T2 sequence (whole entry): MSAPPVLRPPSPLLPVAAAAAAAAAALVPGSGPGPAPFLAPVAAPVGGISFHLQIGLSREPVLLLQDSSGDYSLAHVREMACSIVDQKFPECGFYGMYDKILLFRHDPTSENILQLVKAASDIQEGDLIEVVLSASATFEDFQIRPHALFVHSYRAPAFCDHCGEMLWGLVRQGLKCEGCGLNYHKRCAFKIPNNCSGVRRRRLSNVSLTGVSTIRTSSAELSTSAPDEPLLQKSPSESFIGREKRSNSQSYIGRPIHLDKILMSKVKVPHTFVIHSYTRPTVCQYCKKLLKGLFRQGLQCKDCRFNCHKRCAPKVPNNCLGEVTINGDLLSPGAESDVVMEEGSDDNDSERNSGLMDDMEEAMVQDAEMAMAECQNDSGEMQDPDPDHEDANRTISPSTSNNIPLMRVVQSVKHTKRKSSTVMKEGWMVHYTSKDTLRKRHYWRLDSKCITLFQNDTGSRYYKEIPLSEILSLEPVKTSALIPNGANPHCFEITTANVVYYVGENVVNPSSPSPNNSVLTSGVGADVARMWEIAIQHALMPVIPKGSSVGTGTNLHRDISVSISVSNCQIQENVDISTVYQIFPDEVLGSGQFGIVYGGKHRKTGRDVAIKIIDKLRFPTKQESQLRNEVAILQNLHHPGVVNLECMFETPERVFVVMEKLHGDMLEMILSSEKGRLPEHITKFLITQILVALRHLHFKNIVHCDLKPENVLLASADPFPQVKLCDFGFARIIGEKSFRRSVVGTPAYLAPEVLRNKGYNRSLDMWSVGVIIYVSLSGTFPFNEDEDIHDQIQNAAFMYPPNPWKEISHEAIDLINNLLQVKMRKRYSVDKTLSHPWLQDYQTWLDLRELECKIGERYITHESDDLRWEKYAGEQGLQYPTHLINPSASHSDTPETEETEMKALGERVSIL
Conditions: at 0.1 µM.

Assay [9] concerns the target T2, Serine/threonine-protein kinase D1 (Homo sapiens). Conditions: at 1 µM.
Assay [10] addresses T3, Serine/threonine-protein kinase D2 (Homo sapiens) (UniProt Q9BZL6).
T3 sequence (whole entry): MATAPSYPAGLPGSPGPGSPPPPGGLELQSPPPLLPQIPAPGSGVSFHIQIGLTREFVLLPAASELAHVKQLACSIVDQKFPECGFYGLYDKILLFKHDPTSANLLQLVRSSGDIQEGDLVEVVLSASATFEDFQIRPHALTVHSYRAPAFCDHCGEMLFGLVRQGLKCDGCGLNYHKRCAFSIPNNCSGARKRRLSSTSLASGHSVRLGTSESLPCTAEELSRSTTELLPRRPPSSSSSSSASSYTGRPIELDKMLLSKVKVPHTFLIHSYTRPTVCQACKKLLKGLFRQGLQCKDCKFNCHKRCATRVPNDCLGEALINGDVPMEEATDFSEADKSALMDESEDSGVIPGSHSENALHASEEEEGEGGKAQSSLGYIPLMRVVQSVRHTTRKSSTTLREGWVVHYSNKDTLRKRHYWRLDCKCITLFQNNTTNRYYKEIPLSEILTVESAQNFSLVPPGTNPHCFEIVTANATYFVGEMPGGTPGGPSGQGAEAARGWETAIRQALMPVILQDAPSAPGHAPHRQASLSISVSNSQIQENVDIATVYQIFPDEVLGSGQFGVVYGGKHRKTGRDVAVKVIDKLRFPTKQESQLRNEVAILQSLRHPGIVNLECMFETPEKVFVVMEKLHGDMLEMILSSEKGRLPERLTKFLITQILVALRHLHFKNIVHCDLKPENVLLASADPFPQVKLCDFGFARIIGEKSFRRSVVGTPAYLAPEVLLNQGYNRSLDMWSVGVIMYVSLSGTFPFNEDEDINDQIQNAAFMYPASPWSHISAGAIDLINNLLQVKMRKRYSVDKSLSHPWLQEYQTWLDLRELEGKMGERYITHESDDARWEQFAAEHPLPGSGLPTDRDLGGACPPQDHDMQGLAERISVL
Conditions: at 0.1 µM.

The target of assay [11] is T3, Serine/threonine-protein kinase D2 (Homo sapiens). Conditions: at 1 µM.
Assay [12] concerns the target T4, Serine/threonine-protein kinase D3 (Homo sapiens) (UniProt O94806).
T4 sequence (whole entry): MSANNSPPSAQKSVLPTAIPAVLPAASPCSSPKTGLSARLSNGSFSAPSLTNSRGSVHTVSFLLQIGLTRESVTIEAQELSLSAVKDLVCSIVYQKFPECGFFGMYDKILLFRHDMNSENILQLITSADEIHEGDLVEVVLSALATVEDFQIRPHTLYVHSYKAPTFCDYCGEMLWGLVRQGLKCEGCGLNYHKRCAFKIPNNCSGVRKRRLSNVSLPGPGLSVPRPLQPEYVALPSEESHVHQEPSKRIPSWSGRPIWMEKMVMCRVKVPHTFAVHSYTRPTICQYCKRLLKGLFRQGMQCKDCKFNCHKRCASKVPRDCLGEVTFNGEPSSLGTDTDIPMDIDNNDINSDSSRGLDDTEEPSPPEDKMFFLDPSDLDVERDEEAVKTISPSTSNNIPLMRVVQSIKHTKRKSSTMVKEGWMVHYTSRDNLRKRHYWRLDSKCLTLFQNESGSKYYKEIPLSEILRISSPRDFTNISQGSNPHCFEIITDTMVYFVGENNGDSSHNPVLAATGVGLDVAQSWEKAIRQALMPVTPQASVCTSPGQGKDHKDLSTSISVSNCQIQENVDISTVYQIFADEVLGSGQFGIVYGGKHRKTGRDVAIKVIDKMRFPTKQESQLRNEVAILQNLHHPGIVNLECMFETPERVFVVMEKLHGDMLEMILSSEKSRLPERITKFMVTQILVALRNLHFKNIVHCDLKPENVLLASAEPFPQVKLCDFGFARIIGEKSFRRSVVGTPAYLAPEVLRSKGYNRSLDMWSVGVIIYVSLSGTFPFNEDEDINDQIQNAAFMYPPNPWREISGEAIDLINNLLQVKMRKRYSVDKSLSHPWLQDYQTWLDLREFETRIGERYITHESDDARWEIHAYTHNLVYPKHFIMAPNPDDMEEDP
The note with it: at 0.1 µM.

In assay [13] the target is T4, Serine/threonine-protein kinase D3 (Homo sapiens). Conditions: at 1 µM.
The target of assay [14] is T5, cGMP-dependent protein kinase 1 (Homo sapiens) (UniProt Q13976).
T5 sequence (whole entry): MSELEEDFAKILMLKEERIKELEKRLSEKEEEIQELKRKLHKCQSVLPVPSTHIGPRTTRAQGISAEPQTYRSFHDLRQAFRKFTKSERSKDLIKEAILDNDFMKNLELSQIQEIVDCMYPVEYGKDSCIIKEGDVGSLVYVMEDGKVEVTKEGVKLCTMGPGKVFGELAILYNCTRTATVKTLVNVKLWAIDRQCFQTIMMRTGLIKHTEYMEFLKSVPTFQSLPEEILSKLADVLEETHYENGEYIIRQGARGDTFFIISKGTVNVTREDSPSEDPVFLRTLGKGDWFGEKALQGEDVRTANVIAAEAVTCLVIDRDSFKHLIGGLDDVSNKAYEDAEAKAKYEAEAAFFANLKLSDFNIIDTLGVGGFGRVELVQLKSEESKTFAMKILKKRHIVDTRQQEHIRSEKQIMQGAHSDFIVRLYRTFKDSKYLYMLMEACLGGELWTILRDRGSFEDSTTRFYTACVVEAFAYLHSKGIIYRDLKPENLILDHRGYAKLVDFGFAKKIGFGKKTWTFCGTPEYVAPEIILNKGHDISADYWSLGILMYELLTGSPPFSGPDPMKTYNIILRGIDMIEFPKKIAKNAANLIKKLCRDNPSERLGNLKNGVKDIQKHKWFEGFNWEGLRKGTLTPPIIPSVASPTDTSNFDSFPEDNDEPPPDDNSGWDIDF
The note with it: at 0.1 µM.

Assay [15] deals with T5, cGMP-dependent protein kinase 1 (Homo sapiens). Conditions: at 1 µM.
For assay [16], the target named is T6, cGMP-dependent protein kinase 2 (Homo sapiens) (UniProt Q13237).
T6 sequence (whole entry): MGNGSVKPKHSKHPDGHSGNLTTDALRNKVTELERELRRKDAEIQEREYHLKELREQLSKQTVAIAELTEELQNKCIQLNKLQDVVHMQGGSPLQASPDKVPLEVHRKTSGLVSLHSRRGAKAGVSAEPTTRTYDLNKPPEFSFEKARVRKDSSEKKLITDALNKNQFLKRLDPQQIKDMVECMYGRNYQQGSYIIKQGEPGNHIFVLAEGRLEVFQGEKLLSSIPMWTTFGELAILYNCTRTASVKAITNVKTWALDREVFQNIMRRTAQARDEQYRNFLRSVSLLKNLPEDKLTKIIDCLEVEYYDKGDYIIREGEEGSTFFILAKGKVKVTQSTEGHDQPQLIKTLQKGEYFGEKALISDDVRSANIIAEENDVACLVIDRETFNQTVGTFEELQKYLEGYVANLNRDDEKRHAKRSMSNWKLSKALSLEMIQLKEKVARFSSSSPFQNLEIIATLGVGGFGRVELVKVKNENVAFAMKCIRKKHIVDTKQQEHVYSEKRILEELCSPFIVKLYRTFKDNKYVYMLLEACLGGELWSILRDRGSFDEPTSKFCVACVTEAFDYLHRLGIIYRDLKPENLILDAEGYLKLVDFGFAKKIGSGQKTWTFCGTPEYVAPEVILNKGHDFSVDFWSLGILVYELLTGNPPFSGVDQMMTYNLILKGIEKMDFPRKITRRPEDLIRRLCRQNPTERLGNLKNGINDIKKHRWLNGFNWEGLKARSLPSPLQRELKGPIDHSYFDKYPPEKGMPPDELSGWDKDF
Conditions: at 0.1 µM.

The target of assay [17] is T6, cGMP-dependent protein kinase 2 (Homo sapiens). Conditions: at 1 µM.
Assay [18] has as its target T7, cAMP-dependent protein kinase catalytic subunit PRKX (Homo sapiens) (UniProt P51817).
T7 sequence (whole entry): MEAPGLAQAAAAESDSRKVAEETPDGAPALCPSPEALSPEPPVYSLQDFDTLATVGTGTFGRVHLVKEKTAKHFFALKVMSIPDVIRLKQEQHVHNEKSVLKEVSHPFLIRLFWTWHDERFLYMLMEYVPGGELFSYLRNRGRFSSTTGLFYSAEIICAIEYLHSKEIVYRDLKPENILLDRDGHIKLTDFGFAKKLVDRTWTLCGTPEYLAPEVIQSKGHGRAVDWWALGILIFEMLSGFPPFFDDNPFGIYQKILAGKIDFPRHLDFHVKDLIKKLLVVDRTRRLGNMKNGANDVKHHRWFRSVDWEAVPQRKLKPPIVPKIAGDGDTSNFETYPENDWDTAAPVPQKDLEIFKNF
The note with it: at 0.1 µM.

Assay [19] addresses T7, cAMP-dependent protein kinase catalytic subunit PRKX (Homo sapiens). The note with it: at 1 µM.
The target in assay [20] is Rho-associated protein kinase 1 (Homo sapiens) (UniProt Q13464). The note with it: at 0.1 µM.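 Further: values are mean percent inhibition of ROCK1.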
Rho-associated protein kinase 1 (Homo sapiens), sequence (Q13464 2-1354 limits assumed): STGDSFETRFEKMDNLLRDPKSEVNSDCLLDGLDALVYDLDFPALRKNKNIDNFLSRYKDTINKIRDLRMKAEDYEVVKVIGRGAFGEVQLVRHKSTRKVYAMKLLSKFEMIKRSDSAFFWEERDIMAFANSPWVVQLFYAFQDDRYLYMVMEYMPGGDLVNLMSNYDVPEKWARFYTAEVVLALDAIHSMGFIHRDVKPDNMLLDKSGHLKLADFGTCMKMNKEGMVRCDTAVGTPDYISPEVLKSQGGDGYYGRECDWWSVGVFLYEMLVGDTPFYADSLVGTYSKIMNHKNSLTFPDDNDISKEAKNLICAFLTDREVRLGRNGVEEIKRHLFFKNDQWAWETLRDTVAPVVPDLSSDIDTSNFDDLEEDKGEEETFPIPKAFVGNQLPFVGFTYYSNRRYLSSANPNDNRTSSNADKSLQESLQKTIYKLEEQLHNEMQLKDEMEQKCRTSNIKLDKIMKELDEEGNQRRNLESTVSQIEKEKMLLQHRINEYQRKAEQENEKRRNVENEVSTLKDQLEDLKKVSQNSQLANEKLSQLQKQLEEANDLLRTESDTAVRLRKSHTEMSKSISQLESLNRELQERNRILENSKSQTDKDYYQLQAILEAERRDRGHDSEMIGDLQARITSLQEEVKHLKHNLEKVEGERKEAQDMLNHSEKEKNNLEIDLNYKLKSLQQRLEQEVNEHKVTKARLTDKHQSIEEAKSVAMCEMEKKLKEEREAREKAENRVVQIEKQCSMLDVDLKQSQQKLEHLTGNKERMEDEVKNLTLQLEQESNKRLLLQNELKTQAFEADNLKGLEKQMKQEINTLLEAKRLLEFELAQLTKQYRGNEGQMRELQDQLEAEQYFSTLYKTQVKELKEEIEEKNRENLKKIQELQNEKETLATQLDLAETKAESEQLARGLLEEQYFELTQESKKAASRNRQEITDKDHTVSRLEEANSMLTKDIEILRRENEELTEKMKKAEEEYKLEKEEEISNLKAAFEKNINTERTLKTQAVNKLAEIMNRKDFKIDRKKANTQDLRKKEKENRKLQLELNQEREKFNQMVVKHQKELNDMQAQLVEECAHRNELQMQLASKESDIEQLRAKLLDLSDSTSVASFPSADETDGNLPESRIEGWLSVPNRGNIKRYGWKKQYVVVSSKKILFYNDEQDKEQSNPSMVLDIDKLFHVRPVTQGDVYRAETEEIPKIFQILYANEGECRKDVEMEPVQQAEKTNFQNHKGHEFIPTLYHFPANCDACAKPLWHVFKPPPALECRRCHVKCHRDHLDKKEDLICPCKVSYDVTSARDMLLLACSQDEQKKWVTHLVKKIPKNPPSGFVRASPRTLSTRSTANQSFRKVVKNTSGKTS

Protein kinase C theta type (Homo sapiens), sequence (Q04759 whole entry, looked up): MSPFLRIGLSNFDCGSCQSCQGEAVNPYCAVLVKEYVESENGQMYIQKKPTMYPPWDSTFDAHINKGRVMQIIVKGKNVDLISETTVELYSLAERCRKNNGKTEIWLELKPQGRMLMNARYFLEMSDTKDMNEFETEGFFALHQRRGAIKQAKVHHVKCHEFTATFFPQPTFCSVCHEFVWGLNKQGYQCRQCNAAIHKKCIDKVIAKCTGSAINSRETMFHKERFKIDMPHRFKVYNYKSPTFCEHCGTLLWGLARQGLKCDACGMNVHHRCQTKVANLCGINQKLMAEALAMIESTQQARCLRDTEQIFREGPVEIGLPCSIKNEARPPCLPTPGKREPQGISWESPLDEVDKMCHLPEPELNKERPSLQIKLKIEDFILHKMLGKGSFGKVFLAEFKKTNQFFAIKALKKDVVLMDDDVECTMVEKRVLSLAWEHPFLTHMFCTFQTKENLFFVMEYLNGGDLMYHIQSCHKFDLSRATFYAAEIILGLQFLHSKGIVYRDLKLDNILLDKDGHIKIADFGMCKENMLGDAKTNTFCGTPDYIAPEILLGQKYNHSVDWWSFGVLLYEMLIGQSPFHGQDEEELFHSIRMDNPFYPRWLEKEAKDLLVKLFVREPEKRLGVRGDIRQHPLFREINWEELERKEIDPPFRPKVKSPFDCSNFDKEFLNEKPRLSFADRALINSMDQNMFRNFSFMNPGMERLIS
Protein kinase C beta type (Homo sapiens), sequence (P05771 2-671 limits assumed): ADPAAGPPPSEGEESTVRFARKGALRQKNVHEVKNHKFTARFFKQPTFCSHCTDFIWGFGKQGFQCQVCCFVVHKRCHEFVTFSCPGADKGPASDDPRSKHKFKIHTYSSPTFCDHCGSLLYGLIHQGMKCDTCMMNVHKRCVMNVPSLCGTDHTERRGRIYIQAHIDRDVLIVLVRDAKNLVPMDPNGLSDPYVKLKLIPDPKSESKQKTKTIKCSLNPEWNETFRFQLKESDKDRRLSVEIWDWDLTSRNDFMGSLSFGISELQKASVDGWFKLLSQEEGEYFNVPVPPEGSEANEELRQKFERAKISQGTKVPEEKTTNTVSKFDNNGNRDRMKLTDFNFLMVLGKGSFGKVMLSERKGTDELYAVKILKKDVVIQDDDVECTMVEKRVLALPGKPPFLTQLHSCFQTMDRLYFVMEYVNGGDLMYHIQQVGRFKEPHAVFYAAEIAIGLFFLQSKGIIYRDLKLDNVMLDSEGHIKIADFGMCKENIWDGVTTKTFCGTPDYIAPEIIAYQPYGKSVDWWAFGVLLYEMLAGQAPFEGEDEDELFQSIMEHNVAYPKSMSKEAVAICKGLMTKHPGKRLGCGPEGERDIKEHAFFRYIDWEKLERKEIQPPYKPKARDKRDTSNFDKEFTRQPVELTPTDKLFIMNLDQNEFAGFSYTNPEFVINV

As for `Nc1ncc(-c2cccc(S(N)(=O)=O)c2)c2scc(-c3ccc(F)c(Cl)c3)c12`, the inhibition in assay [1] amounted to 2.77%; in assay [2], 1.76%; in assay [3], 2.27%; in assay [4], 1.73%; in [5], 2.11%; in assay [6] it was 0.92%. Besides, the inhibition in assay [7] is 1.52%; in assay [8], 6.59%; in assay [9], 35%; in [10] it was 8.43%; in assay [11], 43.8%; in assay [12] it was 6.03%. Further, the inhibition was 33.1% in assay [13]; 1.07% in [14]; -0.14% in [15]; 2.34% in assay [16]; 1.46% in assay [17]; 1.86% in assay [18]. The inhibition was 1.14% in assay [19] and 1.03% in assay [20].
Take `CC(C)(CO)CNC(=O)c1ccc2c(c1)/C(=N/Nc1ccc(S(N)(=O)=O)cc1)C(=O)N2`: the inhibition in [1] is 3.43%; in [2], -0.53%; in assay [3], -0.82%; in [4], 0.56%; in assay [5] it was 0.9%; in assay [6], 0.36%. The inhibition was determined as 1.12% in assay [7]; 0.49% in assay [8]; 13.9% in [9]; 0.9% in assay [10]; 11.8% in assay [11]; 0.07% in assay [12]. The inhibition in assay [13] stood at 9.82%; in [14] it was 0.66%; in [15], 11.8%; in [16] it was 2.6%; in assay [17] it was 22%; in [18] it was 0.91%. Besides, the figures for the inhibition in [19] and in assay [20] were 3.07% and 0.33%, respectively.

For the origin of these results see ChEMBL document CHEMBL1961873, “Compounds: GSK PKIS; Assays: Nanosyn kinase panel” (2012).
